According to PubChem BioAssay (NCI):
About 83,000 compounds went through this panel and 20% of them were active in at least one assay; those are over-represented in the sample as a whole.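 Results are percent growth after 48 hours of single-concentration exposure. 100 means growth as in untreated cells, lower positive values show inhibition; negative values down to -100 show cell death.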 Values without a mark were called inactive. Active and inactive are the calls of the source. How the source made its calls: active means growth percent below 10; inactive means the rest.

Key:
Test in all cases: NCI-60 one-dose screen, 48 h (100 = growth as untreated, 0 = no growth, -100 = all killed)
Conditions in all cases: 10 µM unless noted
HCT-15 colon = system: HCT-15 colon
HT29 colon = system: HT29 colon
SNB-19 CNS = system: SNB-19 CNS
U251 CNS = system: U251 CNS
PC-3 prostate = system: PC-3 prostate
SK-MEL-5 melanoma = system: SK-MEL-5 melanoma
UACC-62 melanoma = system: UACC-62 melanoma
LOX IMVI melanoma = system: LOX IMVI melanoma
SK-MEL-28 melanoma = system: SK-MEL-28 melanoma
SK-MEL-2 melanoma = system: SK-MEL-2 melanoma
EKVX NSCLC = system: EKVX NSCLC
SN12C renal = system: SN12C renal
UO-31 renal = system: UO-31 renal
TK-10 renal = system: TK-10 renal
ACHN renal = system: ACHN renal
CAKI-1 renal = system: CAKI-1 renal
A498 renal = system: A498 renal
CCRF-CEM leukemia = system: CCRF-CEM leukemia
MOLT-4 leukemia = system: MOLT-4 leukemia

Compound | growth (HCT-15 colon) | growth (HT29 colon) | growth (SNB-19 CNS) | growth (U251 CNS) | growth (PC-3 prostate) | growth (SK-MEL-5 melanoma) | growth (UACC-62 melanoma) | growth (LOX IMVI melanoma) | growth (SK-MEL-28 melanoma) | growth (SK-MEL-2 melanoma) | growth (EKVX NSCLC) | growth (SN12C renal) | growth (UO-31 renal) | growth (TK-10 renal) | growth (ACHN renal) | growth (CAKI-1 renal) | growth (A498 renal) | growth (CCRF-CEM leukemia) | growth (MOLT-4 leukemia)
CCC(=O)Oc1ccc(/C(=C(/C)Cc2cccc(OC)c2)c2ccc(OCCN(C)C)cc2)cc1 | 48.2% | 43.7% | 92.6% | 71.3% | 85.5% | 92.9% | 103% | 73.4% | 110% | 100% | 94.4% | 85.9% | 67.4% | 99.4% | 99.5% | 91.3% | 84.4% | 42.8% | 68.4%
COc1ccc(Nc2nn3c(C)cc(C)nc3c2C(=O)Nc2ccc(C)cc2)c(OC)c1 | 101% | 101% | 101% | 94.8% | 98.8% | 103% | 93% | 109% | 94.4% | 92.7% | 103% | 98.4% | 82% | 107% | 101% | 95.7% | 117% | 106% | 107%
Cc1ccc(C(=O)C2=Cc3cc4ccccc4n3Cc3cnnn32)cc1 | 107% | 106% | 93% | 100% | 87.7% | 93.5% | 85.1% | 110% | 102% | 94.4% | 107% | 94.5% | 95.8% | 94.9% | 109% | 101% | 107% | 103% | 101%
CCCCOc1ccc(/C=C2/SC(N3CCOCC3)=NC2=O)cc1OCC | 98.6% | 104% | 90.8% | 95.2% | 87.1% | 98.7% | 88.6% | 89.1% | 97.4% | 102% | 90.8% | 85.2% | 79.4% | 116% | 96% | 84.8% | 90.2% | 90% | 101%
c1coc(CNc2ccnc(Nc3ccc(OCCN4CCCCC4)cc3)n2)c1 | 89.6% | 57.6% | 97.3% | 85.8% | 82.9% | 80.3% | 93.6% | 82.6% | 107% | 104% | 95.1% | 78% | 71.2% | 107% | 100% | 92.3% | 59.8% | 81.4% | 81.1%
c1ccc(Nc2nc(Nc3ccccc3)nc(Nc3ccccc3)n2)cc1 | 82.9% | 75.3% | 98.3% | 91.4% | 79.7% | 78% | 83% | 82.7% | 79% | 85.8% | 77.9% | 100% | 55.5% | 74.6% | 91.9% | 85% | 79% |  | 65.7%
COc1cc([N+](=O)[O-])c2ncccc2c1O | 4.36% (active) | 44.6% | 6.29% (active) | 53.3% | 78.9% | -59.4% (active) | 15.8% | 66% | 28.5% | 4.77% (active) | 105% | 33.7% | 25.6% | 89.2% | 88.8% | 82.9% |  | 61.3% | 119%
O=c1[nH]c2ccc(Br)cc2c2c1C(c1ccc(Cl)cc1)c1c(ncn3nc(-c4ccco4)nc13)O2 (centres undefined) | 64.9% | 73% | 75.8% | 80.8% | 72.1% | 67.4% | 59.8% | 76.7% | 91.1% | 89.1% | 48.8% | 74.3% | 35% | 110% | 65.4% | 46.3% | 59.6% | 73.9% | 88.1%
CCCCCCCCCCCCCCCCCCNC(=O)[C@H]1CSC(c2ccc(OC)cc2O)N1 (some centres undefined) | 80.7% | 45.3% | 81.2% | 63.9% | 69.7% | 93.1% | 74.9% | 62.4% | 50.5% | 75.6% | 102% | 14.3% | 53.5% | 94.7% | 88.1% | 89.8% | 81.3% | 6.93% (active) | 17.3%
O=C1/C(=C/c2ccc(Cl)cc2)CN(C(=O)CCN2CCC(=NO)CC2)C/C1=C\c1ccc(Cl)cc1 | -90.9% (active) | -71.8% (active) | -93.2% (active) | -91.1% (active) | -55.2% (active) | -84.8% (active) | -75.4% (active) | -92.7% (active) | -89.7% (active) | -68.4% (active) | -46.5% (active) | -75.2% (active) | -92.5% (active) | -74.7% (active) | -61.5% (active) | -73.9% (active) | -59.8% (active) | -23.3% (active) | -12.4% (active)
O=C(NS(=O)(=O)c1ccc2ccccc2c1)n1cc(-c2ccncc2)c(-c2ccc(Cl)c(O)c2)n1 | 82.1% | 70.3% | 109% | 84.5% | 74.2% | 77.5% | 15.5% | 49.9% | 54.6% | -2.83% (active) | 65.5% | 68.8% | 56.4% | 116% | 49.6% | 96.2% | 87.7% | 74.1% | 78.9%
N/C(=N\S(=O)(=O)c1ccccc1)Nc1nc2ccccc2s1 | 104% | 92.1% | 99% | 96.7% | 83.9% | 90.5% | 76.6% | 97.5% | 109% | 93.1% | 86.9% | 86.1% | 74.2% | 108% | 94.7% | 89.3% | 118% | 109% | 99.4%
CCCCCCCCCCCCNC(=O)[C@H]1CSC(c2cc3ccccc3s2)N1 (some centres undefined) | -34.1% (active) | -8.26% (active) | 51.2% | -78.9% (active) | -17.4% (active) | 57.9% | -76.2% (active) | -85.7% (active) | -89% (active) | -45.7% (active) | -59.6% (active) | -16.1% (active) | -82.6% (active) | -78.7% (active) | 17.5% | 74.7% | 98.9% | -45.5% (active) | -63.3% (active)
COc1ccc(C2C(C#N)=C(N)Oc3c2ccc2ccccc32)cc1 (centres undefined) | 28.3% | 34.1% | 46.7% | 35.4% | 39.9% | 31.2% | 23.6% | 27.1% | 52.2% | 24.8% | 73.8% | 51.5% | 38.8% | 81% | 52.5% | 30.8% | 0% (active) | 24.2% | 31.7%
O=C(NNC(=S)Nc1ccccc1)c1cc2ccc1CCc1ccc(cc1)CC2 | 40.2% | 76.1% | 56.9% | 49.3% | 57.8% | 43.8% | 55.9% | 59.4% | 73.5% | 74.5% | 76.3% | 58.3% | 82.2% | 99.6% | 61.4% | 63.8% | 61% | 33.8% | 57%
Cc1ccc(-c2nc(C#N)c(S(=O)(=O)n3nc(-c4ccccc4)cc3N)o2)cc1 | 67.6% | 56% | 93.7% | 96.7% | 101% | 99.8% | 94.3% | 28% | 108% | 99.4% | 99% | 90.2% | 92% | 18.1% | 25.3% | -41.1% (active) | 126% | 4.2% (active) | 1.21% (active)
CN(C)CC(C(=O)c1ccccc1)c1ccccc1 (centres undefined) | -37.7% (active) | -17.4% (active) | 84.4% | 59.8% | 38.3% | 64.2% | 34.8% | 3.08% (active) | 61% | 34.7% | 89.6% | 31.2% | 41.3% | -20% (active) | -41.5% (active) |  | 99.7% |  | 
COc1ccc(S(=O)(=O)NCCCNc2nccc(-c3c(-c4cccc([N+](=O)[O-])c4)nc4sccn34)n2)cc1 | 30.9% | 31.1% | 74.6% | 71.8% | 23.9% | -20.5% (active) | 10.1% | 30.1% | 61.4% | 41.4% | 57.2% | 42.8% | 19.7% | 89.1% | 33.8% | 34.9% | 46.2% | 18.7% | 22.5%
CC(C)c1ccc2occ(C=C3C(=O)NC(=O)NC3=O)c(=O)c2c1 | 85.8% | 94.7% | 81% | 74.3% | 92% | 97.3% | 82.1% | 87.4% | 99.8% | 93.5% | 117% | 91.5% | 86.6% | 84.6% | 104% | 103% |  | 77.8% | 66.8%
O=[N+]([O-])c1cnc(Sc2ccncn2)s1 | -16% (active) | 55.5% | 103% | 91.9% | 14.4% | 88.2% | 70.4% | 64.5% | -61% (active) | -58% (active) | 61.7% |  | -88.3% (active) |  | -97.8% (active) |  | 88% | -32.3% (active) | -42.3% (active)
COC(=O)c1nc(-c2ccccc2)oc1S(=O)(=O)N1CCN(c2cccc(Cl)c2)CC1 | 65.5% | 50.8% | 63.6% | 72.2% | 82% | 99.3% | 79.7% | 44.3% | 88.3% | 90% | 93.4% | 74.5% | 62.9% | 89.4% | 84.8% |  | 111% | 4.91% (active) | 39.3%
O=c1[nH]c(Nc2ccc(S(=O)(=O)O)cc2)nc2nc(Nc3ccc(NC(=S)Nc4ccccc4)cc3)nc(-c3ccc(O)cc3O)c12 | 105% | 125% | 91.1% | 101% | 108% | 114% | 91.5% | 96.2% | 112% | 101% | 110% |  | 73.9% | 156% | 100% | 134% | 111% | 94.5% | 91.4%
COc1ccc(C2CC(c3ccc(OC)cc3OC)=NN2c2ccc(S(N)(=O)=O)cc2)cc1 (centres undefined) | 75% | 71.8% | 85.7% | 79.3% | 56% | 91.6% | 77.2% | 101% | 125% | 94.6% | 87.5% | 90.8% | 86.8% |  | 107% |  | 102% | 75.5% | 61.8%
